According to the supplement of paper PMC6555819:

Experiments:
Experiment in all cases: PBM binding z-score (relative to random genomic background probes); higher = stronger binding; sequences stand for … in GC…GCGATTGACAGCGTAGAATGAAGG
[1] = system: FXR:RXRa (NR concentration 270 nM, RXRa partner concentration 90 nM)
Procedure, shortened: (§1)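 Ligand-free nuclear receptor dimers were bound for 1 h to custom Agilent 4×180K protein-binding microarrays. Detection used antibodies against each partner (one per run). Binding z-scores rest on regression-normalized fluorescence, with random background probes as the reference.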

[2] = system: LXRa:RXRa (NR concentration 270 nM, RXRa partner concentration 90 nM)
Procedure, shortened: as §1

[3] = system: LXRa homodimer (NR concentration 270 nM)
Procedure, shortened: as §1

[4] = system: LXRb:RXRa (NR concentration 270 nM, RXRa partner concentration 90 nM)
Procedure, shortened: as §1

[5] = system: LXRb homodimer (NR concentration 270 nM)
Procedure, shortened: as §1

[6] = system: PPARa:RXRa (NR concentration 270 nM, RXRa partner concentration 90 nM)
Procedure, shortened: as §1

[7] = system: PPARg:RXRa (NR concentration 180 nM, RXRa partner concentration 90 nM)
Procedure, shortened: as §1

[8] = system: PPARg:RXRa 270nM:90nM, anti-RXR (NR concentration 270 nM, RXRa partner concentration 90 nM)
Procedure, shortened: as §1

[9] = system: PPARg:RXRa 30nM:10nM, anti-RXR (NR concentration 30 nM, RXRa partner concentration 10 nM)
Procedure, shortened: as §1

[10] = system: PPARg:RXRa 90nM:30nM, anti-RXR (NR concentration 90 nM, RXRa partner concentration 30 nM)
Procedure, shortened: as §1

[11] = system: PPARg:RXRa DBDmut IVT, anti-RXR (DBD mutation: RXRa K156A/R161A, NR concentration 270 nM, RXRa partner concentration 90 nM)
Procedure, shortened: as §1

[12] = system: PPARg:RXRa IVT, anti-PPARg (NR concentration 270 nM, RXRa partner concentration 90 nM)
Procedure, shortened: as §1

[13] = system: PPARg DBDmut:RXRa IVT, anti-PPARg (DBD mutation: PPARg1 K132A/R137A, NR concentration 270 nM, RXRa partner concentration 90 nM)
Procedure, shortened: as §1

[14] = system: PPARg DBDmut IVT, anti-PPARg (DBD mutation: PPARg1 K132A/R137A, NR concentration 270 nM)
Procedure, shortened: as §1

[15] = system: PPARg homodimer (NR concentration 180 nM)
Procedure, shortened: as §1

[16] = system: PXR:RXRa (NR concentration 270 nM, RXRa partner concentration 90 nM)
Procedure, shortened: as §1

[17] = system: PXR homodimer (NR concentration 270 nM)
Procedure, shortened: as §1

[18] = system: RARa:RXR (NR concentration 270 nM, RXRa partner concentration 90 nM)
Procedure, shortened: as §1

[19] = system: RARa homodimer (NR concentration 270 nM)
Procedure, shortened: as §1

[20] = system: RARb:RXRa (NR concentration 270 nM, RXRa partner concentration 90 nM)
Procedure, shortened: as §1

Row | Sequence | PBM binding z-score [1] | PBM binding z-score [2] | PBM binding z-score [3] | PBM binding z-score [4] | PBM binding z-score [5] | PBM binding z-score [6] | PBM binding z-score [7] | PBM binding z-score [8] | PBM binding z-score [9] | PBM binding z-score [10] | PBM binding z-score [11] | PBM binding z-score [12] | PBM binding z-score [13] | PBM binding z-score [14] | PBM binding z-score [15] | PBM binding z-score [16] | PBM binding z-score [17] | PBM binding z-score [18] | PBM binding z-score [19] | PBM binding z-score [20]
1 | TCTCGGAGGACACGAAGGTGAGAGCTTTCCAGAG | -0.0901 | -0.338 | -0.832 | -0.756 | -1.18 | -0.0332 | 0.00837 | 0.718 | 1.9 | 0.958 | 1.32 | 0.688 | -0.824 | -1.52 | -0.651 | -0.315 | -0.615 | -0.0834 | -0.906 | 1.69
2 | CAAACTAGGTCAAGAGGACAAAGTCCGCTTCCCG | 3.92 | 2.83 | 1.1 | 1.67 | 0.143 | 4.69 | 7.86 | 6.69 | 4.57 | 6.62 | 8.17 | 8.27 | 2.16 | 2.91 | 1.84 | 1.37 | 0.291 | 2.12 | 0.947 | 4.37
3 | TCGAGTAGGTTAGGGGCATTCATAATGGCGTCGA | 0.0373 | 0.369 | 0.0659 | 0.931 | -0.211 | 1.4 | 1.06 | 2.19 | 1.35 | 1.98 | 2.14 | 1.72 | -0.476 | -0.145 | 0.584 | 0.584 | 0.233 | 0.705 | 0.173 | 1.07
4 | TTACCAAGGTGAGCTGAAGTCGTTGATCCAACTC | -0.293 | -0.529 | -0.801 | -0.542 | -1.23 | 0.187 | -0.231 | 0.143 | -0.185 | 0.0287 | 0.859 | 1.48 | -0.768 | -0.947 | -0.94 | -0.181 | -0.685 | -0.105 | -0.713 | 0.929
5 | CTTTACGGGTCACGAGGTTATAGCACGACGAGCG | 7.21 | 5.4 | 1.34 | 4.38 | 0.444 | 6.35 | 8.06 | 7.02 | 4.31 | 6.25 | 5.55 | 6.46 | 1.86 | 2.29 | 2.93 | 4.96 | 0.279 | 6.19 | 0.513 | 4.81
6 | CGAACTAGGTCATTGACAGGACAGCGAATAGTAA | 4.04 | 2.83 | 0.577 | 1.84 | -0.147 | 4.83 | 7.35 | 6.29 | 3.94 | 5.75 | 7.7 | 7.96 | 1.01 | 0.969 | 1.57 | 1.35 | 0.255 | 2.1 | 0.179 | 3.61
7 | CAAACTAGGTCACAAAGGTCAAAGTCCGTGCGTA | 7.43 | 6.7 | 7.48 | 6.59 | 3 | 6.49 | 10.3 | 8.31 | 7.58 | 8.55 | 8.59 | 8.71 | 2.54 | 2.7 | 7.19 | 6.69 | 11.9 | 7.63 | 4.27 | 5.46
